# Results filed as inconclusive are left out. The source made the active and inactive calls. Rule for the calls, unless noted: active = hit-call score of the fitted dose curve at least 0.9, where 1 is the maximum; inactive = score below 0.9.
# Tests used:
# [1] = CCTE_Shafer_MEA_acute_spike_number: CCTE's Neural Acute Assay for Total Number of Spikes, Shafer Lab (AID 2284008);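 for AC50: curve fitted for decrease in spike count so AC50 reflects inhibitors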
# Procedure, shortened: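 Total spike count from 40 min recordings before and during compound exposure (0.03-40 uM), given as per-well percent change. Cortical cultures from rat, DIV 13 or 15, 37 C; adaptive detection threshold 8x rms noise.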
# [2] = CCTE_Shafer_MEA_acute_firing_rate_mean: CCTE's Neural Acute Assay for Mean Firing Rate, Shafer Lab (AID 2284009);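 note: analyzed for loss of signal so actives lower firing rate relative to DMSO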
# Procedure, shortened: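 Primary rat cortical neurons on 16-electrode MEA wells were exposed on DIV 13 or 15 to compound (0.03-40 uM). Spike counts per recording time, averaged over electrodes, were compared between 40-min baseline and 40-min post-exposure recordings as percent change.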
# [3] = CCTE_Harrill_HTTr_Viability_MCF7: CCTE's 6-hour Cell Viability Assessment for the High-Throughput Transcriptomics (HTTr) Platform, in MCF-7 cells cultured in DMEM + 10% fetal bovine serum, Harrill Lab (AID 2284010)
# Procedure, shortened: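 PI exclusion, high-content imaging; 8-pt dilution series, 6 h exposure; bidirectional fit vs DMSO (neg. ctrl/baseline); gain of signal = loss of membrane integrity.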
# [4] = CCTE_Harrill_HTTr_Apoptosis_MCF7: CCTE's 6-hour Apoptosis Assessment for the High-Throughput Transcriptomics (HTTr) Platform, in MCF-7 cells cultured in DMEM + 10% fetal bovine serum, Harrill Lab (AID 2284011)
# Procedure, shortened: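 High-content imaging of CellEvent Caspase 3/7 Green signal follows a six-hour exposure, with eight concentrations per chemical. MCF-7 cells grown in DMEM plus 10% fetal bovine serum; activity fitted in both directions against DMSO.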
# [5] = CCTE_Shafer_MEA_acute_burst_number: CCTE's Neural Acute Assay for Single-Electrode Bursts, Shafer Lab (AID 2284013)
# Procedure, shortened: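 Primary rat cortical neurons on 16-electrode MEA wells, DIV 13 or 15, exposed to compound (0.03-40 uM; ≥3 wells); 40-min recordings at 37 C before and after treatment. Burst count expressed as percent change from baseline, DMSO as negative control.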
# [6] = CCTE_Shafer_MEA_acute_burst_duration_mean: CCTE's Neural Acute Assay for Mean Burst Duration, Shafer Lab (AID 2284014);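 note: hits are decreases in mean burst duration relative to DMSO controls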
# Procedure, shortened: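 Mean burst duration was compared between a 40 min baseline and a 40 min recording in the presence of compound (0.03-40 uM, 37 C), giving percent change per well. Cultures were rat cortical neurons at DIV 13 or 15; wells needed ≥10 active electrodes.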
# [7] = CCTE_Shafer_MEA_acute_per_burst_spike_number_mean: CCTE's Neural Acute Assay for Average Number of Spikes Per Burst, Shafer Lab (AID 2284015);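 note: hits are decreases in mean spikes per burst versus baseline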
# Procedure, shortened: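 Rat primary cortical neurons on 48-well MEAs (DIV 13 or 15) were treated with 0.03-40 uM compound at 37 C. Mean spikes per burst over 40 min were recorded before and after exposure and expressed as percent change from baseline, relative to DMSO.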
# [8] = CCTE_Shafer_MEA_acute_interburst_interval_mean: CCTE's Neural Acute Assay for Mean Interburst Interval, Shafer Lab (AID 2284016);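 note: percent change of mean interburst interval versus each well's own pre-dose baseline; curves fitted for decrease in interburst interval relative to DMSO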
# Procedure, shortened: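 Rat primary cortical neurons on 48-well MEAs at DIV 13 or 15 were exposed acutely to 0.03-40 uM. Spikes detected at 8x rms noise, 37 C. Mean interburst interval from 40 min recordings expressed as percent change from 40 min pre-treatment baseline.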
# [9] = CCTE_Harrill_HTTr_CellCount_MCF7: CCTE's Cell Proliferation Assessment for the High-Throughput Transcriptomics (HTTr) Platform, Harrill Lab (AID 2284012; active = hit-call score of the fitted dose curve at least 0.9, where 1 is the maximum;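 note: count of Hoechst-stained nuclei per well by high-content imaging in MCF-7 cells; cells exposed to compound for six hours; intended direction is loss of nuclei count meaning fewer cells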)
# Procedure, shortened: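 Readout: Hoechst nuclear count by high-content imaging. MCF-7, 8-point dilution series, 6 h exposure. Bidirectional fit vs DMSO baseline.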
smiles,measurement,setting,value
CCCCCCCCCCCCc1cccc(S(=O)(=O)O)c1,outcome,[1],inactive
same,outcome,[2],inactive
same,outcome,[3],inactive
same,outcome,[4],inactive
same,outcome,[5],inactive
same,outcome,[6],inactive
same,outcome,[7],inactive
same,outcome,[8],inactive
OCCCCO,outcome,[1],inactive
same,outcome,[2],inactive
same,outcome,[3],inactive
same,outcome,[4],inactive
same,outcome,[5],inactive
same,outcome,[6],inactive
same,outcome,[7],inactive
same,outcome,[8],inactive
CC(C)(C)c1ccccc1O,AC50,[1],4.82 µM (active)
same,AC50,[2],4.87 µM (active)
same,outcome,[3],inactive
same,outcome,[4],inactive
same,outcome,[9],inactive
same,outcome,[5],inactive
same,outcome,[6],inactive
same,outcome,[7],inactive
same,outcome,[8],inactive
N#Cc1cccnc1,outcome,[1],inactive
same,outcome,[2],inactive
same,outcome,[3],inactive
same,outcome,[4],inactive
same,outcome,[5],inactive
same,outcome,[6],inactive
same,outcome,[7],inactive
same,outcome,[8],inactive
COCC(=O)N(c1c(C)cccc1C)[C@H](C)C(=O)OC,outcome,[3],inactive
same,outcome,[4],inactive
CCOP(=S)(OCC)Oc1ccc(Cl)cc1Cl,outcome,[3],inactive
same,outcome,[4],inactive
CN(C)C(=S)S,outcome,[1],inactive
same,outcome,[2],inactive
same,outcome,[3],inactive
same,outcome,[4],inactive
same,outcome,[5],inactive
same,outcome,[6],inactive
same,outcome,[7],inactive
same,outcome,[8],inactive
CN(C1CCCCC1)C1CCCCC1,outcome,[3],inactive
same,outcome,[4],inactive
C[C@]12CC[C@@H](O)C[C@@H]1CC[C@@H]1[C@@H]2CC[C@]2(C)C(=O)CC[C@@H]12,outcome,[3],inactive
same,outcome,[4],inactive
CC(C)(C)c1ccc(CCOc2ncnc3ccccc23)cc1,outcome,[3],inactive
same,outcome,[4],inactive
Cc1cc(Cl)ccc1OCCCC(=O)O,outcome,[3],inactive
same,outcome,[4],inactive
same,outcome,[9],inactive
C=CCc1ccccc1O,outcome,[3],inactive
same,outcome,[4],inactive
Oc1c(Br)cc(Br)cc1Br,outcome,[3],inactive
same,outcome,[4],inactive
Nc1nc(N)nc(Cl)n1,outcome,[3],inactive
same,outcome,[4],inactive
O=NN1CCCCCC1,outcome,[3],inactive
same,outcome,[4],inactive
CC(C=O)Cc1ccc2c(c1)OCO2 (configuration not stated),outcome,[3],inactive
same,outcome,[4],inactive
same,outcome,[9],inactive
O=C(O)COc1cc(Cl)c(Cl)cc1Cl,outcome,[3],inactive
same,outcome,[4],inactive
same,outcome,[9],inactive
O=NN1CCOCC1,outcome,[3],inactive
same,outcome,[4],inactive
Brc1ccc(Br)cc1,outcome,[3],inactive
same,outcome,[4],inactive
same,outcome,[9],inactive
OCCN(CCO)CCO,outcome,[3],inactive
same,outcome,[4],inactive
same,outcome,[9],inactive
N#CS,outcome,[3],inactive
same,outcome,[4],inactive
CC1CC(=O)O1 (configuration not stated),outcome,[3],inactive
same,outcome,[4],inactive
O=[N+]([O-])c1ccccc1O,outcome,[3],inactive
same,outcome,[4],inactive
same,outcome,[9],inactive
CCN(N=O)C(N)=O,outcome,[3],inactive
same,outcome,[4],inactive
CC(C)[C@H](C(=O)OC(C#N)c1cccc(Oc2ccccc2)c1)c1ccc(OC(F)F)cc1 (some centres not stated),outcome,[3],inactive
same,outcome,[4],inactive
CC(O)(CS(=O)(=O)c1ccc(F)cc1)C(=O)Nc1ccc(C#N)c(C(F)(F)F)c1 (configuration not stated),outcome,[3],inactive
same,outcome,[4],inactive
same,outcome,[9],inactive
N#CCCC(Br)(C#N)CBr (configuration not stated),outcome,[3],inactive
same,outcome,[4],inactive
same,outcome,[9],inactive
Clc1cnc(Oc2ccc(Oc3ncc(Cl)cc3Cl)cc2)c(Cl)c1,outcome,[3],inactive
same,outcome,[4],inactive
same,outcome,[9],inactive
O=[N+]([O-])c1cccc2ccccc12,outcome,[3],inactive
same,outcome,[4],inactive
same,outcome,[9],inactive
OCC(c1ccc(Cl)cc1)c1ccc(Cl)cc1,outcome,[3],inactive
same,outcome,[4],inactive
CN(N=O)C(N)=O,outcome,[3],inactive
same,outcome,[4],inactive
CCCSP(=S)(OCC)Oc1ccc(SC)cc1 (configuration not stated),outcome,[3],inactive
same,outcome,[4],inactive
CCOP(=S)(OCC)OP(=S)(OCC)OCC,outcome,[3],inactive
same,outcome,[4],inactive
same,outcome,[9],inactive
Nc1ccc(N)cc1,outcome,[3],inactive
same,outcome,[4],inactive
same,outcome,[9],inactive
O=c1[nH]c2ccccc2n1C1CCN(CCCC(c2ccc(F)cc2)c2ccc(F)cc2)CC1,AC50,[3],77.9 µM (active)
same,AC50,[4],60.9 µM (active)
same,AC50,[9],94.7 µM (active)
Cc1cc(C(C)(C)c2ccc(O)c(C)c2)ccc1O,outcome,[3],inactive
same,outcome,[4],inactive
same,outcome,[9],inactive
CCC[CH2][Sn]([Cl])([Cl])[CH2]CCC,outcome,[3],inactive
same,outcome,[4],inactive
same,outcome,[9],inactive
C#C[C@]1(O)CC[C@H]2[C@@H]3CCC4=CC(=O)CC[C@]4(C)[C@H]3CC[C@@]21C,outcome,[3],inactive
same,outcome,[4],inactive

# From PubChem BioAssay (EPA / NIEHS)
